# Assay outcomes: PubChem BioAssay, National Center for Advancing Translational Sciences (NCATS)
# Sm TGR inh: inhibitors of Schistosoma mansoni thioredoxin glutathione reductase; Q962Y6; purified TGR, DTNB reduction, TNB absorbance 405 nm; Potency, µM (series often up to 114 µM), for inactives: at the top dose activity change, negative = inhibition, hits mostly inhibitors; actives 3% (n = 360,000); active = well fitted inhibition curve with a large enough effect; inconclusive = small, poorly fitted or top-dose-only effect; inactive = no such curve, though single readings can be large or run the other way; note: nearly all actives have a fitted effect of over 60% in size
#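 First, TGR (20 nM dispensed) and NADPH were mixed with compound. Second, a 15 min room-temperature incubation followed. Third, further NADPH and then DTNB were added to start the reaction. Finally, TNB absorbance was monitored kinetically.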
# VACV Venus inh: vaccinia inhibition (Venus reporter); actives 0.46% (n = 330,000); Vaccinia virus Venus reporter expression, fluorescence; Potency, µM (titrated, usually from 36.5 µM), for the others: top-dose activity change, negative = inhibition, hits mostly inhibitors; calls by dose curve; tested in A549 cells; note: nearly all actives have a fitted effect of over 30% in size
# Vaccinia mCherry: vaccinia inhibition (mCherry reporter); Potency, µM (series often up to 36.5 µM), inactives show at the highest dose activity change, negative = inhibition, actives largely listed as inhibitors; Vaccinia virus mCherry reporter infection, fluorescence; actives 0.63% (n = 310,000); calls by dose curve; tested in A549 cells; note: nearly all actives have a fitted effect of over 35% in size
# Lassa entry inh: inhibitors of Lassa virus binding or cell entry; Lassa virus pseudotype entry inhibition, cell reporter; actives 1.2% (n = 300,000); Potency, µM (titrated, usually from 37.9 µM), for the others: top-dose activity change, negative = inhibition, usual class: inhibitors; calls by dose curve; tested in HEK293 cells; note: nearly all actives have a fitted effect of over 50% in size
# FMDV antiviral: foot and mouth disease virus antiviral activity | FMDV antiviral cell-based qHTS | actives 1.2% (n = 410,000) | Potency, µM (highest dose often 57.9 µM), inactives show at the top dose activity change, negative = inhibition, most hits filed as inhibitors; calls by dose curve; tested in HEK293T cells; note: read-out not given here; nearly all actives have a fitted effect of over 45% in size
# MARV entry inh: blocks Marburg virus binding to or entry into cells; Marburg virus pseudotyped entry inhibition, cell reporter; Potency, µM (highest dose often 37.8 µM), without a hit: at the top dose activity change, negative = inhibition, hits mostly inhibitors; actives 1.8% (n = 300,000); calls by dose curve; tested in HEK293 cells
# The depositor's hits bear a star; i = inactive; u = inconclusive; x = no result shown; ! = not confirmed by another sample; [ ] = remark or other dose. Most compounds without a hit are left out; they make up all but 5.4% or so of the library. % is set by controls: 0 for no effect and ±100 for the full control effect; potency is the fitted concentration of half-maximal effect.
SMILES,Sm TGR inh,VACV Venus inh,Vaccinia mCherry,Lassa entry inh,FMDV antiviral,MARV entry inh
O=C(c1ccc2c(c1)N(Cc1ccc(F)cc1)C(=O)c1ccccc1S2(=O)=O)N1CCN(Cc2ccccc2)CC1,4%,-22%,-21%,u,-14%,u
COc1ccc(S(=O)(=O)N2Cc3ccccc3-n3nncc3C2)cc1,x,-16%,i,x,0%,x
COc1ccc(OC)c([C@H]2/C(=C(\O)c3ccccc3)C(=O)C(=O)N2Cc2ccco2)c1,x,x,x,x,x,10%[46.1 µM]
FC(F)(F)c1cnc(N2CCCN(C(=S)Nc3ccccc3)CC2)c(Cl)c1,-6%,-6%[7.34 µM],u,u,u,u
CN1CCN(C2=Nc3ccccc3Oc3ccc(Cl)cc32)CC1,-9%,-13%,u,-27%,-20%,12µM*
O=C(/C=C/Nc1ccc(Br)cc1F)c1ccco1,-21%,-6%,-15%,2.2µM*,10µM*,1.4µM*
COC(=O)C1=C(C)NC(=O)NC1c1ccc(-c2ccccc2Cl)o1 (configuration not stated),25µM*,5%,-1%,-13%,u,-9%[46.1 µM]
CSc1nc(C(=O)NCc2nc(-c3cccc(NC(=O)c4ccc(C)s4)c3)oc2C)cs1,x,14%,-4%,x,30%,x
COc1ccc(C2OC34CCCCC3C(C#N)(C#N)C2(C#N)C(=N)O4)cc1 (configuration not stated),40µM*,-11%,x,4%,0%,18%
FC(F)(F)c1ccc(N/N=C/c2cccnc2)nc1,-19%,u,u,1%,36%,14%[46.1 µM]
CCOc1ccc(CNC(=O)c2cc3oc4ccccc4c3n2C)cc1,0%,7%,10µM*!,u,5%,4µM*
CC(=NNC(=O)c1ccncc1)c1ccc2ccccc2c1O,x,33%,u,5µM*,-2%,7.9µM*
Cc1ccc2cc(CN(Cc3ccco3)C(=O)c3cccs3)c(=O)[nH]c2c1,40µM*,u,u,u,-12%,1.3µM*
CCCNC(=O)c1nnsc1S(=O)c1ccc(Cl)cc1 (configuration not stated),0.32µM*,u,u,u,35µM*,u
CCOc1cc(N(CC)CC)ccc1/C=C(/C#N)c1nc2ccccc2[nH]1,12%,x,x,-15%,-24%,13µM*
CCOC(=O)c1cccc(NC(=O)COc2ccc([N+](=O)[O-])cc2)c1,18%,-13%,-17%,5%,x,-15%
COc1ccc(N2C(=O)CC(Sc3nccc(C)n3)C2=O)cc1 (configuration not stated),-25%[11.4 µM],-9%,i,u,-12%,8%
COc1cc(OC)cc(C(=O)NC(=S)Nc2ccc(N3CCCC3)cc2)c1,89µM*,-14%,-20%,u,-7%,u
CCC(=O)N1CCN(c2ccc(NC(=O)COc3cccc(C)c3C)cc2)CC1,-7%,-13%,-26%,u,-27%,-6%[46.1 µM]
COc1ccccc1N1CCN(c2ncc3c(n2)CCN(Cc2ccccc2F)C3)CC1,-6%,-15%,-9%,13%[46.1 µM],-12%,x
Cc1cc(C)cc(N(C(=O)Cn2nnc3ccccc32)C(C(=O)NCc2ccco2)c2ccncc2)c1 (configuration not stated),35µM*,0%,x,0%,11%,19%
COc1ccc(OCc2nc3c4c(ncn3n2)-c2ccccc2CC42CCCC2)cc1,-3%,3%,-13%,-4%,u,u
Cc1cccc(CN2C[C@H](Sc3ccccn3)C[C@H]2C(=O)Nc2ccc3sc(C)nc3c2)c1,x,2%,-8%,x,-8%,x
COc1ccc(C(=O)NC(C)c2ccccc2)cc1Br (configuration not stated),7%,-15%,u,u,-17%,-18%
Cc1cc(C)c(C(=O)OCc2csc(CC(=O)Nc3ccccc3C)n2)c(C)c1,-22%,x,x,x,u,x
SMILES,Sm TGR inh,VACV Venus inh,Vaccinia mCherry,Lassa entry inh,FMDV antiviral,MARV entry inh
Cc1onc(-c2ccccc2Cl)c1C(=O)NC(=S)Nc1ccccc1C(N)=O,-3%,-13%,i,4%,1%,-5%
O=C(CCSc1ccc(Cl)cc1)c1ccco1,1µM*,x,x,x,-12%,x
C[C@@H]1CN=C2N(CCNC(=O)CCC3CCCCC3)[C@H](Cc3ccc(O)cc3)CN21,5µM*,-3%,-4%,x,-16%,x
COC(=O)c1nnn(-c2ccc(F)c(Cl)c2)c1C(=O)OC,10%,-4%,i,15%,3%,5%[46.1 µM]
COc1ccc(CCC(=O)NNC(=O)Nc2ccc(C(C)C)cc2)cc1,4%,-7%,-25%,-16%[46.1 µM],1%,5%[46.1 µM]
Cc1ccc(-c2csc(N)n2)cc1,x,u,11µM*,16%[46.1 µM],36%,25%[46.1 µM]
Cc1ccc(S(=O)(=O)c2c(C)nn(C(C)(C)C)c2OC(=O)c2ccco2)cc1,-6%,u,x,11µM*,13µM*,u
CCOC(=O)c1ccc(Nc2nc(=O)c3cccnc3s2)cc1,-11%,1%,10µM*,-83%[14.3 µM],51%,2.1µM*
CCn1c(-c2ccccc2F)nc2cc(NC(C)=O)cc(C(=O)N3CCC[C@H]3C(=O)OC)c21,x,0%,i,x,15%,x
COC(=O)CSc1[nH]c2ccccc2c1[N+](=O)[O-],50µM*,x,x,x,-20%,x
COc1ccc(CCNc2oc(COc3ccc(Cl)cc3)nc2C#N)cc1OC,-3%,5%,7%,-17%[46.1 µM],32µM*,u
COc1cccc(CN2C(=O)NC(C)(C3CCN(Cc4cnn(C)c4C)CC3)C2=O)c1OC (configuration not stated),x,-10%,i,x,u,x
Cc1noc(C)c1C(=O)N1CCC2(CCN(C(=O)Nc3ccccc3)CC2)CC1,x,x,x,x,-6%,x
CC(C)C(=O)N1CCN(c2ccccc2NC(=S)NC(=O)/C=C/c2ccco2)CC1,x,0%,-4%,-1%[46.1 µM],u,9%[46.1 µM]
Clc1ccc(Nc2nc(NCCN3CCOCC3)nc(N3CCOCC3)n2)cc1,0%,u,x,u,-45%,2.8µM*
Nc1nc(-c2ccccc2)cc(-c2ccccc2O)n1,0%,11µM*,u,-1%,x,-26%
O=C(/C=C/c1ccco1)NCC1OCCc2ccccc21 (configuration not stated),0.5µM*,2%,i,-1%,-8%,-5%[46.1 µM]
CC1CCCCC1NC(=O)COC(=O)/C=C/c1ccco1 (configuration not stated),40µM*,x,x,x,-11%,x
CCN(CC)CCN1C(=O)C(O)=C(C(=O)c2ccc(C)o2)C1c1ccccn1 (configuration not stated),x,-5%,-11%,24%,13%,-9%
COc1ccc(-n2nc3ccc(NC(=O)c4ccc(-c5cc(Cl)ccc5Cl)o4)cc3n2)cc1,-25%,-12%,i,u,8%,x
COC(=O)C1=C(C)N(Cc2ccccc2)C(=NCCc2c[nH]c3ccccc23)N[C@H]1c1cccc(F)c1,x,13µM*,u,x,u,x
CC/C=C1/N=C2C(=O)N(C)C(=O)N=C2N(C)N1,x,2.2µM*,1.8µM*,x,x,x
Cc1nn(-c2ccccc2)c2nc(-c3ccncc3)cc(C(=O)NCc3ccco3)c12,45µM*,x,x,-9%,10%,u
CCN(CC)c1ccc(NS(=O)(=O)c2ccc3c(c2)CCCN3C(C)=O)c(C)c1,u,-20%,-17%,u,-10%,x
Cc1ccc(S(=O)(=O)c2nc(S(=O)(=O)c3ccc(C)cc3)c(NCCCOC(C)C)s2)cc1,-8%,-11%,-10%,u,7%,-5%[46.1 µM]
